Reference: PubChem BioAssay (NCI)
This is part of a sample that, as a whole, favours compounds with a hit. Of some 83,000 tested, about 20% had one in any assay.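 Negative percent growth values reflect cell death: -40 means 40% of the cells present at the start died, and -100 means all died.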 Values without a mark were called inactive. Active and inactive are the calls of the source. The calls were made as follows: active = growth percent below 10; inactive = the rest.

Key:
Assay in all cases: NCI-60 one-dose screen, 48 h (100 = growth as untreated, 0 = no growth, -100 = all killed)
Settings in all cases: 10 µM unless noted
T-47D breast = system: T-47D breast
BT-549 breast = system: BT-549 breast
MDA-MB-435 melanoma = system: MDA-MB-435 melanoma
SW-620 colon = system: SW-620 colon
MCF7 breast = system: MCF7 breast
HCT-116 colon = system: HCT-116 colon
HCC-2998 colon = system: HCC-2998 colon
KM12 colon = system: KM12 colon

| SMILES | growth (T-47D breast) | growth (BT-549 breast) | growth (MDA-MB-435 melanoma) | growth (SW-620 colon) | growth (MCF7 breast) | growth (HCT-116 colon) | growth (HCC-2998 colon) | growth (KM12 colon) |
| --- | --- | --- | --- | --- | --- | --- | --- | --- |
| C#Cc1cccc(NC(=O)c2ccccc2NC(=O)CCl)c1 | 77.7% [8.25 µM] | 61.6% [8.25 µM] | 89.9% [8.25 µM] | 79.5% [8.25 µM] | 67.9% [8.25 µM] | 49.4% [8.25 µM] | 99.2% [8.25 µM] | 99.7% [8.25 µM] |
| Cn1cccc1-c1nc2c3c(ccc2[nH]1)C(=O)c1ccccc1C3=O | -18.8% (active) | 71.7% | 105% | 105% | 11.6% | 83.7% | 86.3% | 73.6% |
| COc1cc(/C=C/c2cc(/C=C/c3ccc(O)c(OC)c3)n(-c3c(Cl)cccc3Cl)c(=O)n2)ccc1O | 24.1% | 15.2% | 4.57% (active) | 10.4% | 13.7% | 4.63% (active) | 41.8% | 12.1% |
| COc1cc(/C=C/C(=O)Nc2cccnc2Nc2ccc(F)cc2)cc(OC)c1OC | 93.3% | 92.3% | 97.4% | 106% | 88.3% | 96.3% | 109% | 96.8% |
| O=[N+]([O-])c1ccccc1/C=N\NC(=S)N/N=C/c1ccccc1[N+](=O)[O-] | 61% | 47.4% | -1.94% (active) | 23.9% | 58.9% | 18.9% | 73.5% | 17% |
| COc1cccc(-c2nc3sccn3c2-c2ccnc(NCCNS(=O)(=O)c3ccc(F)cc3)c2)c1 | -4.43% (active) | 9.19% (active) | 23.3% | 42.5% | 18.7% | 22.2% | 50.1% | 22.3% |
| COc1ccc(-c2nc(SCC(=O)Nc3ccc(C(=O)/C=C/c4ccc(Cl)cc4)cc3)[nH]c(=O)c2C#N)cc1 | 61.8% | 84% | 41.9% | 102% | 41% | 2.43% (active) | – | 102% |
| O=C1c2cccc3cccc(c23)C(=O)N1CCCCN1CCN(CCCCOc2ccc(-c3nc4ccc(N5CCOCC5)cc4[nH]3)cc2)CC1 | 77.2% | 91.7% | 88.3% | 95.1% | 74.1% | 69.1% | – | 92.1% |
| CCOC(=O)c1csc(NC(=O)COc2cccc(/C=C3\CSc4ccccc4C3=O)c2)n1 | 73.8% | -88% (active) | 17.9% | -65.5% (active) | 2.02% (active) | 4.95% (active) | -31.8% (active) | -64.4% (active) |
| COc1cc2c(cc1OC)C(Sc1ccc(SC)cc1)c1c(nc(N)c(C#N)c1N)O2 (stereo not given) | -47.1% (active) | -73.9% (active) | -90.8% (active) | -68.9% (active) | -51.2% (active) | -86.8% (active) | -84.9% (active) | -72% (active) |
| Cc1[nH]c(-c2ccc3cc[nH]c3c2)c2c1C(=O)CCCC2 | 32.1% | 68.3% | 25.2% | 73.9% | 19.5% | 38.9% | 57.7% | 47.8% |
| O=c1oc2c(C(F)(F)F)cccc2cc1-c1csc(Nc2ccc(OCCF)cc2)n1 | 71.1% | 31.5% | -22.9% (active) | 26.1% | 15.3% | -26.3% (active) | – | 2.28% (active) |
| CC(=O)O[C@H]1CC[C@]2(C)[C@H]3CC=C4[C@@H]5CC(C)(C)CC[C@]5(C(=O)NCCNCCNCCN)CC[C@@]4(C)[C@]3(C)CC[C@H]2C1(C)C | -15.1% (active) | 87.2% | 9.05% (active) | -83.1% (active) | -85.9% (active) | -80.8% (active) | 1.19% (active) | 85.3% |
| COc1cc(/C=C/C(=O)c2ccc(O)c(CN3CCN(c4cc5c(cc4F)c(=O)c(C(=O)O)cn5C4CC4)CC3)c2)cc(OC)c1OC | 50.4% | 31.8% | 28.6% | 34.8% | 18.6% | 7.72% (active) | 67.2% | 72% |
| Cc1nc(Nc2ccc(F)c(Cl)c2)sc1C(=O)O | 6.86% (active) | -0.289% (active) | 20.4% | 24.8% | 11.9% | 8.02% (active) | – | -3.33% (active) |
| CSc1nc(NCCN2CCOCC2)c(C#N)c(-c2cccc([N+](=O)[O-])c2)n1 | 96.8% | 94.2% | 104% | 99.8% | 89.4% | 98.8% | 112% | 98.7% |
| CNc1ccc(-c2cc(=O)oc3ccc(Cl)cc23)cc1 | 66.8% | 21.8% | -11.5% (active) | 23.3% | 18.3% | 10% | 31.6% | 15% |
| CC1=C[C@H]2c3c(c(O)c(O)c4oc(-c5ccccc5)cc(=O)c34)[C@H](c3cc(O)c(O)c4oc(-c5ccccc5)cc(=O)c34)[C@H]2C(C)(C)C1 | 4.7% (active) | 0.289% (active) | -32.9% (active) | 7.43% (active) | 9.62% (active) | -56.3% (active) | 0.939% (active) | -14.9% (active) |
| O=S(=O)(Nc1ccc(Cl)c(F)c1)c1ccc(-c2cnc(C3CC3)o2)cc1 | 27.8% | 27.5% | 3.28% (active) | 17.9% | 13% | 23.1% | 41.5% | 38.4% |
| COc1ccc(-c2cc(=O)c3c(OC)c4ccoc4cc3o2)cc1 | 87.2% | 113% | 89.6% | 93.2% | 98% | 98% | 106% | 100% |
| COc1ccc(-c2nc3cc(C(=O)Nc4cc(OC)c(OC)c(OC)c4)ccc3n2C2CCCCC2)cc1 | 97.4% | 94.6% | 46% | 92.5% | 91.2% | 93.5% | 104% | 91.9% |
| O=[N+]([O-])c1cnc(N2CCN(CC3CC3)CC2)nc1N1CCN(CC2CC2)CC1 | 100% | 88.9% | 98.1% | 90.9% | 96.4% | 86% | 99% | 100% |
| COc1ccc(S(=O)(=O)N2CCN(C)CC2)cc1NC(=O)c1[nH]c(C)c2c1CCCCC2=O | 44.1% | 90.4% | 42.1% | 70.7% | 30% | 53.5% | 64.4% | 64.7% |
| COc1cc2c(cc1-c1c(C)noc1C)ncc1nc(C3CCOCC3)n([C@@H](C)COC(F)F)c12 | 38.1% | 64.1% | 39.7% | 63.4% | 18.4% | 30.5% | 43.3% | 48.8% |
| COc1cccc(C2=NN3C(C2)c2cc(Br)cc(OC)c2OC32CCN(Cc3ccccc3)CC2)c1 (stereo not given) | 108% | 110% | 98.3% | 96.3% | 96.3% | 114% | 99.2% | 103% |
| O=[N+]([O-])c1ccc(Nc2nc(NCCN3CCOCC3)ncc2[N+](=O)[O-])cc1 | 100% | 89% | 97.8% | 89.1% | 79.8% | 88.1% | 93.4% | 99% |
| Cc1cc(N2CCOCC2)nc(N[C@@H]2CCC[C@H](Nc3ccnc4cc(Cl)ccc34)C2)n1 | -56.6% (active) | 26% | -83% (active) | -1.97% (active) | 5.31% (active) | -6.15% (active) | 11.2% | 20.6% |
| COc1ccc(C2CC(c3ccc(Cl)cc3)=NN2/C=C2\SC(=S)N(NC(=O)Cc3ccccc3Nc3c(Cl)cccc3Cl)C2=O)cc1 (stereo not given) | 49.5% | 79% | 89.3% | 90% | 74.1% | 56.3% | 90.4% | 85.4% |
